Assay results as given in PubChem BioAssay (NCI).
About 79,000 compounds went through this panel and 15% of them were active in at least one assay; those are over-represented in the sample as a whole. Unmarked numbers belong to inactive results. The source made the active and inactive calls. No stated cut-off is given here; in the data, active means growth inhibition above about 70%; inactive means the rest.

Legend:
[1] = NCI Yeast Anticancer Drug Screen. Data for the rad52 strain (AID 147);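 further: 0% = growth of vehicle-treated control cultures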; details: S. cerevisiae rad52 mutant growth inhibition, active compounds read high
Summary of the method: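 Here a repair-compromised yeast strain receives each compound; its growth is then quantified and normalised to vehicle-only controls.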

[2] = NCI Yeast Anticancer Drug Screen. Data for the rad50EPP+ strain (AID 151);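 further: 0% = growth of vehicle-treated control cultures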; details: S. cerevisiae rad50 mutant strain, active compounds read high
Summary of the method: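 Read-out is yeast growth inhibition relative to vehicle; cells used were the rad50EPP+ strain.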

[3] = NCI Yeast Anticancer Drug Screen. Data for the mgt1 strain (AID 153); details: S. cerevisiae mgt1 mutant growth inhibition, active compounds read high
Summary of the method: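 Measured: inhibition of mgt1 yeast growth by compound, normalized to vehicle-treated cultures.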

[4] = NCI Yeast Anticancer Drug Screen. Data for the rad50 strain (AID 155);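 further: 0% = growth of vehicle-only cultures of the same strain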; details: S. cerevisiae rad50 strain growth inhibition, active compounds read high
Summary of the method: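 Genetically altered yeast (DNA repair pathway); compound treatment; growth inhibition vs vehicle ctrl.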

[5] = NCI Yeast Anticancer Drug Screen. Data for the mec2-1 strain (AID 157); details: S. cerevisiae mec2-1 strain, active compounds read high
Summary of the method: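 Using mec2-1 yeast: add compound, measure growth, express inhibition versus vehicle-treated cultures.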

[6] = NCI Yeast Anticancer Drug Screen. Data for the rad14 strain (AID 159);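 further: 0% = growth of vehicle-treated control cultures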; details: S. cerevisiae rad14 strain growth inhibition, active compounds read high
Summary of the method: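 Test compounds were applied to a repair-deficient yeast strain. Its growth was then compared with that of cultures given vehicle alone, and inhibition was expressed relative to those controls.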

[7] = NCI Yeast Anticancer Drug Screen. Data for the sgs1 mgt1 strain (AID 161);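 further: 0% = growth of cultures given vehicle only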; details: S. cerevisiae sgs1 mgt1 strain, active compounds read high
Summary of the method: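 Growth of a repair-deficient yeast mutant was monitored after compound treatment and expressed as inhibition relative to vehicle-treated cultures.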

[8] = NCI Yeast Anticancer Drug Screen. Data for the CLN2oe strain (AID 163);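 further: 0% = growth of vehicle-only control cultures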; details: S. cerevisiae CLN2oe strain, active compounds read high
Summary of the method: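 Whole-cell yeast growth assay. A strain engineered for altered cell-cycle control received compound, and inhibition relative to vehicle-treated cultures was recorded.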

[9] = NCI Yeast Anticancer Drug Screen. Data for the cln2 rad14 strain (AID 165);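 further: 0% = growth equal to vehicle treated cultures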; details: S. cerevisiae cln2 rad14 strain, active compounds read high
Summary of the method: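 Yeast strain cln2 rad14, bearing defects in cell cycle control and DNA repair, serves as the test system; values reflect growth inhibition compared with vehicle.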

[10] = NCI Yeast Anticancer Drug Screen. Data for the bub3 strain (AID 167); details: S. cerevisiae bub3 mutant strain, active compounds read high
Summary of the method: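 Yeast carrying a defined mutation is treated with each compound, and growth is compared with that of vehicle-exposed cells to give inhibition.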

[11] = NCI Yeast Anticancer Drug Screen. Data for the wt2 strain (AID 169);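 further: 0% = growth of vehicle-treated yeast cultures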; details: S. cerevisiae wt2 strain growth inhibition, active compounds read high
Summary of the method: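 Treated yeast vs. vehicle-treated yeast: growth inhibition determined.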

[12] = NCI Yeast Anticancer Drug Screen. Data for the mlh1 strain (AID 171);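 further: 0% = growth of vehicle-treated control cultures of the same strain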; details: S. cerevisiae mlh1 strain growth inhibition, active compounds read high
Summary of the method: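 A yeast strain with a defined genetic lesion serves as the test organism. Cultures receive compound or vehicle, and growth is measured.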

[13] = NCI Yeast Anticancer Drug Screen. Data for the sgs1 strain (AID 173);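 further: 0% = growth of vehicle-only control cultures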; details: S. cerevisiae sgs1 mutant, active compounds read high
Summary of the method: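 A genetically defined yeast mutant is incubated with the test compound, and its growth is compared to that of the same strain given vehicle.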

[14] = NCI Yeast Anticancer Drug Screen. Data for the mlh1 rad18 strain (AID 175); details: S. cerevisiae mlh1 rad18 strain growth inhibition, active compounds read high
Summary of the method: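 Steps: expose repair-defective yeast to compound; measure growth; express inhibition against vehicle-treated controls.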

[15] = NCI Yeast Anticancer Drug Screen. Data for the rad18 strain (AID 177); details: S. cerevisiae rad18 mutant growth inhibition, active compounds read high
Summary of the method: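 Measured value is growth inhibition of a yeast strain bearing a DNA repair alteration, referenced to vehicle-treated cells.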

[16] = at 5.0 µM (retest, dose inferred, filed as 0.5)
[17] = at 50.0 µM (retest, dose inferred, filed as 5.0)

Compound: CC(C)(C)c1ccc2c(c1)C(=O)c1ccccc1C2=O
- growth inhibition ([1]; at 1.2 µM): -9%
- growth inhibition ([1]; at 3.7 µM): -13%
- growth inhibition ([1]; at 11.0 µM): -15%
- growth inhibition ([1]; at 33.0 µM): -6%
- growth inhibition ([1]; at 100.0 µM): 4%
- growth inhibition ([2]; at 1.2 µM): -9%
- growth inhibition ([2]; at 3.7 µM): -1%
- growth inhibition ([2]; at 11.0 µM): 18%
- growth inhibition ([2]; at 33.0 µM): 27%
- growth inhibition ([2]; at 100.0 µM): 28%
- growth inhibition ([3]; at 1.2 µM): -3%
- growth inhibition ([3]; at 3.7 µM): -9%
- growth inhibition ([3]; at 11.0 µM): -7%
- growth inhibition ([3]; at 33.0 µM): -7%
- growth inhibition ([3]; at 100.0 µM): -4%
- growth inhibition ([4]; at 1.2 µM): -17%
- growth inhibition ([4]; at 3.7 µM): -18%
- growth inhibition [4, 16]: 14%
- growth inhibition ([4]; at 11.0 µM): -19%
- growth inhibition ([4]; at 33.0 µM): 8%
- growth inhibition [4, 17]: 5%
- growth inhibition ([4]; at 50.0 µM): -2.85%
- growth inhibition ([4]; at 100.0 µM): 6%
- growth inhibition ([5]; at 1.2 µM): -6%
- growth inhibition ([5]; at 3.7 µM): -6%
- growth inhibition [5, 16]: 8%
- growth inhibition ([5]; at 11.0 µM): -6%
- growth inhibition ([5]; at 33.0 µM): -9%
- growth inhibition [5, 17]: 8%
- growth inhibition ([5]; at 50.0 µM): -17.9%
- growth inhibition ([5]; at 100.0 µM): -5%
- growth inhibition ([6]; at 1.2 µM): 1%
- growth inhibition ([6]; at 3.7 µM): -13%
- growth inhibition ([6]; at 11.0 µM): -6%
- growth inhibition ([6]; at 33.0 µM): 2%
- growth inhibition ([6]; at 100.0 µM): 13%
- growth inhibition [7, 16]: 9%
- growth inhibition [7, 17]: 20%
- growth inhibition ([7]; at 50.0 µM): 0.45%
- growth inhibition ([8]; at 1.2 µM): -11%
- growth inhibition ([8]; at 3.7 µM): -12%
- growth inhibition ([8]; at 11.0 µM): -14%
- growth inhibition ([8]; at 33.0 µM): -13%
- growth inhibition ([8]; at 100.0 µM): -12%
- growth inhibition [9, 16]: -7%
- growth inhibition [9, 17]: 0%
- growth inhibition ([9]; at 50.0 µM): -6.45%
- growth inhibition ([10]; at 1.2 µM): 4%
- growth inhibition ([10]; at 3.7 µM): 24%
- growth inhibition [10, 16]: 25%
- growth inhibition ([10]; at 11.0 µM): 65%
- growth inhibition ([10]; at 33.0 µM): 78% (active)
- growth inhibition [10, 17]: 85% (active)
- growth inhibition ([10]; at 50.0 µM): 89% (active)
- growth inhibition ([10]; at 100.0 µM): 91% (active)
- growth inhibition ([11]; at 1.2 µM): 1%
- growth inhibition ([11]; at 3.7 µM): 6%
- growth inhibition ([11]; at 11.0 µM): 10%
- growth inhibition ([11]; at 33.0 µM): 10%
- growth inhibition ([11]; at 100.0 µM): 25%
- growth inhibition ([12]; at 1.2 µM): -15%
- growth inhibition ([12]; at 3.7 µM): -10%
- growth inhibition ([12]; at 11.0 µM): -10%
- growth inhibition ([12]; at 33.0 µM): -10%
- growth inhibition ([12]; at 100.0 µM): 12%
- growth inhibition ([13]; at 1.2 µM): -13%
- growth inhibition ([13]; at 3.7 µM): -7%
- growth inhibition ([13]; at 11.0 µM): 0%
- growth inhibition ([13]; at 33.0 µM): 5%
- growth inhibition ([13]; at 100.0 µM): 17%
- growth inhibition [14, 16]: 5%
- growth inhibition [14, 17]: 26%
- growth inhibition ([14]; at 50.0 µM): -4.9%
- growth inhibition ([15]; at 1.2 µM): -11%
- growth inhibition ([15]; at 3.7 µM): -9%
- growth inhibition ([15]; at 11.0 µM): -6%
- growth inhibition ([15]; at 33.0 µM): -6%
- growth inhibition ([15]; at 100.0 µM): -14%

Compound: CCN1CCC(O)(c2ccc(Oc3ccc(C)cc3)cc2)C(C(=O)c2ccc(Oc3ccc(C)cc3)cc2)C1 (stereo unspecified)
- growth inhibition ([1]; at 1.2 µM): -28%
- growth inhibition ([1]; at 3.7 µM): -32%
- growth inhibition ([1]; at 11.0 µM): 96% (active)
- growth inhibition ([1]; at 33.0 µM): 95% (active)
- growth inhibition ([1]; at 100.0 µM): 93% (active)
- growth inhibition ([3]; at 1.2 µM): -7%
- growth inhibition ([3]; at 3.7 µM): 6%
- growth inhibition ([3]; at 11.0 µM): 98% (active)
- growth inhibition ([3]; at 33.0 µM): 96% (active)
- growth inhibition ([3]; at 100.0 µM): 95% (active)
- growth inhibition ([4]; at 1.2 µM): -21%
- growth inhibition ([4]; at 3.7 µM): -20%
- growth inhibition [4, 16]: 18%
- growth inhibition ([4]; at 11.0 µM): 97% (active)
- growth inhibition ([4]; at 33.0 µM): 95% (active)
- growth inhibition [4, 17]: 96% (active)
- growth inhibition ([4]; at 50.0 µM): 85.6% (active)
- growth inhibition ([4]; at 100.0 µM): 94% (active)
- growth inhibition ([5]; at 1.2 µM): -9%
- growth inhibition ([5]; at 3.7 µM): -1%
- growth inhibition [5, 16]: 2%
- growth inhibition ([5]; at 11.0 µM): 98% (active)
- growth inhibition ([5]; at 33.0 µM): 97% (active)
- growth inhibition [5, 17]: 97% (active)
- growth inhibition ([5]; at 50.0 µM): 92% (active)
- growth inhibition ([5]; at 100.0 µM): 94% (active)
- growth inhibition ([6]; at 1.2 µM): -38%
- growth inhibition ([6]; at 3.7 µM): -9%
- growth inhibition ([6]; at 11.0 µM): 96% (active)
- growth inhibition ([6]; at 33.0 µM): 95% (active)
- growth inhibition ([6]; at 100.0 µM): 92% (active)
- growth inhibition [7, 16]: 16%
- growth inhibition [7, 17]: -2%
- growth inhibition ([7]; at 50.0 µM): 88.8% (active)
- growth inhibition ([8]; at 1.2 µM): 29%
- growth inhibition ([8]; at 3.7 µM): 22%
- growth inhibition ([8]; at 11.0 µM): 98% (active)
- growth inhibition ([8]; at 33.0 µM): 96% (active)
- growth inhibition ([8]; at 100.0 µM): 91% (active)
- growth inhibition [9, 16]: 18%
- growth inhibition [9, 17]: 10%
- growth inhibition ([9]; at 50.0 µM): 88.2% (active)
- growth inhibition ([10]; at 1.2 µM): 0%
- growth inhibition ([10]; at 3.7 µM): 23%
- growth inhibition [10, 16]: 14%
- growth inhibition ([10]; at 11.0 µM): 97% (active)
- growth inhibition ([10]; at 33.0 µM): 96% (active)
- growth inhibition [10, 17]: 15%
- growth inhibition ([10]; at 50.0 µM): 89% (active)
- growth inhibition ([10]; at 100.0 µM): 95% (active)
- growth inhibition ([11]; at 1.2 µM): -7%
- growth inhibition ([11]; at 3.7 µM): -19%
- growth inhibition ([11]; at 11.0 µM): 97% (active)
- growth inhibition ([11]; at 33.0 µM): 96% (active)
- growth inhibition ([11]; at 100.0 µM): 86% (active)
- growth inhibition ([12]; at 1.2 µM): -7%
- growth inhibition ([12]; at 3.7 µM): -2%
- growth inhibition ([12]; at 11.0 µM): 98% (active)
- growth inhibition ([12]; at 33.0 µM): 97% (active)
- growth inhibition ([12]; at 100.0 µM): 95% (active)
- growth inhibition [14, 16]: 21%
- growth inhibition [14, 17]: 95% (active)
- growth inhibition ([14]; at 50.0 µM): 91% (active)
- growth inhibition ([15]; at 1.2 µM): -20%
- growth inhibition ([15]; at 3.7 µM): 5%
- growth inhibition ([15]; at 11.0 µM): 97% (active)
- growth inhibition ([15]; at 33.0 µM): 96% (active)
- growth inhibition ([15]; at 100.0 µM): 93% (active)
